Consider 62 molecules from PubChem BioAssay AID2685 (National Center for Advancing Translational Sciences (NCATS), 2010).

Structures are written as SMILES. In all, about 320,000 compounds went through this assay and about 2,100 (0.66%) were called active. Not shown: some 53% with an inconclusive outcome. Calls come from the whole dose curve; as a rule, active = well fitted inhibition curve with a large enough effect in the signal ratio, with a control signal flat (not every such curve was filed as active); inconclusive = small, poorly fitted or top-dose-only effect, or effect the other way, or a change in a side signal; inactive = flat fitted curve, though single readings scatter; the % refers to the signal ratio. The sample as a whole holds a higher share of actives than the screen did.
Potency is the fitted concentration of half-maximal effect.

This test in a line: qHTS Assay for Lipid Storage Modulators in Drosophila S3 Cells.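 For cell number change: cells counted by Cell Tracker Red CMTPX staining in the red channel.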 The conditions noted are these: BODIPY lipid droplet fluorescence, 18-24 h, cells fed with added oleic acid; cell number change: measured here: cell count max response; series mostly up to 46.1 µM. A digest of the protocol:
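Drosophila S3 cells got compounds at several concentrations plus oleic acid (400 uM solution). Laser-scanning cytometry with 488 nm excitation read lipid droplets at 500-530 nm and cells at 575-640 nm. Percent activity was relative to 20 uM Triacsin C.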
A general note: In qHTS, concentration-response curves come from the screen itself.
Consider `O=C(NCCN1CCOCC1)c1ccncc1`, for which the Potency entry is “inactive” and the cell number change turned out to be -7.07%.

For `O=S(=O)(NCc1ccccc1)c1ccc(-n2cccn2)cc1`, the Potency result was “inactive” and the cell number change is -18%.

On to `Clc1cc(CSc2ccccc2)nc(-c2ccccc2)n1`, for which the Potency result was “inactive”.

For `O=[N+]([O-])c1ccc(-c2csc(Nc3ccccc3)[n+]2Cc2ccccc2)cc1`, the Potency was 13 µM (active) and the cell number change was -27.2%.

For `COc1cc(NCC(=O)Nc2cccc(S(=O)(=O)N3CCCCC3)c2)cc(OC)c1OC`, the Potency entry was “inactive” and the cell number change was -2.08%.

Regarding `Cc1noc(C)c1COC(=O)c1cc(S(=O)(=O)N2CCOCC2)ccc1F`, the Potency entry was “inactive” and the cell number change came to 4.32%.

As for `CCOc1ccccc1NCc1cc(=O)oc2cc(C)c(O)cc12`, the Potency was 3.66 µM (active) and the cell number change was -1.8%.

As to `O=C(OCc1nnc(-c2ccccc2)o1)c1cc(S(=O)(=O)N2CCOCC2)ccc1F`, the Potency result is “inactive” and the cell number change is -16.6%.

With `O=C(CSC1=NS(=O)(=O)c2ccccc2N1)Nc1ccccc1F`, the Potency is 6.51 µM (active) and the cell number change is -3.42%.

`CC(=O)Nc1ccc(S(=O)(=O)NC2=C(N3CCN(c4ccc(F)cc4)CC3)C(=O)c3ccccc3C2=O)cc1`: the Potency entry was “inactive” and the cell number change turned out to be 3.49%.

Turning to `O=C(Nc1ccc(F)cc1)N1CCCN(c2ccc(C(F)(F)F)cn2)CC1`, the Potency entry was “inactive” and the cell number change was -1.28%.

With `CCN(C(=O)CSc1nnc(COc2ccccc2F)n1N)C1CCS(=O)(=O)C1` (stereo not given), the Potency entry is “inactive”.

On to `COc1ccc(CCNC(=O)CCOc2cc(C)ccc2C)cc1OC`, for which the Potency entry was “inactive” and the cell number change is -23.2%.

As to `COc1ccc(C(C)=O)cc1COC(=O)c1cccnc1Cl`, the Potency result is “inactive” and the cell number change is 20.9%.

With `COc1cc(C(c2sc3ncnn3c2O)N2CCN(c3ccccc3F)CC2)cc(OC)c1OC` (stereo not given), the Potency entry is “inactive” and the cell number change is 14.8%.

For the molecule `Cc1ccc(C(=O)N2CCN(c3ccc(NC(=O)c4ccc5c(c4)OCCO5)cc3)CC2)cc1`, the Potency result was “inactive”.

With `CCNC(=O)COc1ccc(/C=C2\COc3ccccc3C2=O)cc1OC`, the Potency was 3.66 µM (active).

Regarding `COc1ccc([N+](=O)[O-])cc1NC(=O)c1cccs1`, the Potency entry was “inactive”.

`O=C(CNc1cccc(S(=O)(=O)N2CCCC2)c1)Nc1ccc(F)c(F)c1`: the Potency entry was “inactive” and the cell number change amounted to 2.77%.

As to `CC(C)=C1C2CCC1C(C(=O)Nc1cc(C)cc(C)c1)C2C(=O)O` (stereo not given), the Potency entry was “inactive” and the cell number change worked out at 13.2%.

Regarding `O=C(Nc1ccccc1)N1CCN(c2nc3ccccc3s2)CC1`, the Potency result is “inactive”.

Regarding `O=c1[nH]c(C2CCN(S(=O)(=O)c3ccccc3)CC2)nc2c1nnn2Cc1cccc(Cl)c1`, the Potency result is “inactive” and the cell number change was 26.3%.

As to `CCn1c(=S)sc2c(=O)n(CC(=O)Nc3ccccc3)c(C)nc21`, the Potency entry was “inactive” and the cell number change came to 22.9%.

Take `COc1ccc(OC)c(NC(=O)CCCc2ccccc2)c1`: the Potency result was “inactive” and the cell number change is 8.01%.

In the case of `CCOC(=O)C1CCN(S(=O)(=O)c2ccc(OC)c(OC)c2)CC1`, the Potency entry was “inactive”.

For `COc1ccc(CN(C)S(=O)(=O)c2nnc(NC(=O)c3cccc(F)c3)s2)cc1`, the Potency entry is “inactive”.

For the molecule `COc1ccc(COC(=O)c2sc3nc4n(c(=O)c3c2C)CCC4)cc1`, the Potency entry was “inactive”.

Take `Cc1ccc(-c2c(C(=O)N/N=C/c3ccc(C)o3)nnn2-c2nonc2N)cc1`: the Potency is 2.06 µM (active) and the cell number change is -11.5%.

`CC(=O)Nc1cc2cc(NS(=O)(=O)c3ccc(Cl)cc3)ccc2oc1=O`: the Potency entry is “inactive” and the cell number change was 9.39%.

Consider `CCOC(=O)CC(NC(=O)c1cc2ccccc2oc1=O)c1cccc([N+](=O)[O-])c1` (stereo not given), for which the Potency result was “inactive” and the cell number change is 11.6%.

On to `O=C(COc1ccc(S(=O)(=O)N2CCOCC2)cc1)Nc1ccccc1F`, for which the outcome is “inactive [at 0.0737 µM]”.

With `Oc1ccc(/C=N/Nc2ccnc3cc(Cl)ccc23)c(O)c1`, the Potency is 29.1 µM (active) and the cell number change turned out to be -19.7%.

Consider `CCc1ccc(C(C(=O)NCc2ccc(F)cc2)N(C(=O)c2csnn2)C2CC2)cc1` (stereo not given), for which the Potency entry is “inactive” and the cell number change was -0.952%.

Take `Nc1ccc(C(=O)N/N=C/c2c[nH]c3ccccc23)cc1`: the Potency result was “inactive” and the cell number change turned out to be 14.6%.

Consider `CCCCc1c(O)nc2sc3cc(OC)ccc3n2c1=O`, for which the Potency is 10.3 µM (active) and the cell number change is 9.25%.

On to `CN(C)S(=O)(=O)Nc1ccc(Br)cc1F`, for which the Potency was 23.1 µM (active) and the cell number change was found to be -21.1%.

With `Cc1ccc(NS(=O)(=O)c2ccc(C(=O)OCC(=O)Nc3cc(C)on3)cc2)cc1`, the Potency result is “inactive” and the cell number change is -18.1%.

For `CCOC(=O)C1CCN(C(=O)CC(NS(=O)(=O)c2ccc(OC)cc2)C(C)C)CC1` (stereo not given), the Potency result is “inactive” and the cell number change worked out at 5.69%.

Consider `O=C(Nc1ccncc1)OCc1ccccc1`, for which the Potency result is “inactive” and the cell number change was -15%.

Regarding `CN(C)S(=O)(=O)c1ccc(C(=O)NCCOc2ccc(F)cc2)cc1`, the Potency is 18.4 µM (active) and the cell number change was 5.77%.

For the molecule `Cc1[nH]c2ccccc2c1/C=C(\C#N)C(=O)NC1CC1`, the Potency result was “inactive”.

On to `Cc1cc(C(=O)Nc2ccncc2)ccc1[N+](=O)[O-]`, for which the Potency entry is “inactive” and the cell number change was -15%.

For `Nc1cccc2c1C(=O)N(C(=O)/C=C/c1ccc(F)cc1)C2=O`, the Potency entry is “inactive” and the cell number change came out at -29.8%.

`Cc1[nH]n(-c2ccc([N+](=O)[O-])cc2)c(=O)c1C=NCC1CCCO1` (stereo not given): the outcome is “inactive [at 9.22 µM]”.

In the case of `Cc1ccc(-n2c(O)c(/C=N/n3cnnc3)c3ccccc3c2=O)cc1`, the Potency entry was “inactive” and the cell number change was 9.27%.

Regarding `Cc1cc(C)c(S(=O)(=O)Nc2ccccc2C(=O)N2CCOCC2)c(C)c1`, the Potency was 25.9 µM (active) and the cell number change was -34.8%.

Turning to `CCCN1CCN(CCCNC(=O)c2ccc3nc(N4CCC(C)CC4)sc3c2)CC1`, the Potency result is “inactive” and the cell number change stood at -11.1%.

For `Cc1cc(C)c(NC2=NS(=O)(=O)c3ccccc32)c(C)c1`, the Potency was 16.4 µM (active).

On to `COc1ccc(C(c2c(NC(=O)c3ccco3)sc(C)c2C)N2CCOCC2)cc1OC` (stereo not given), for which the Potency entry was “inactive” and the cell number change stood at -1.23%.

With `CN1CCN(c2ccccc2NC(=O)c2ccc(-c3ccc(Cl)c(Cl)c3)o2)CC1`, the Potency result is “inactive”.

For the molecule `Cc1ccc(NC(=O)Cn2c(=O)n(CCC(=O)NC3CCN(Cc4ccccc4)CC3)c(=O)c3ccccc32)cc1`, the Potency entry is “inactive” and the cell number change came to 3.62%.

As for `Cc1cc(Cl)c2oc(C(=O)N3CCN(C4CCS(=O)(=O)C4)CC3)c(C)c2c1` (stereo not given), the Potency entry is “inactive” and the cell number change is 16.7%.

For the molecule `COc1ccc(NC(=O)CC2C(=O)N(C)C(=S)N2Cc2ccc3c(c2)OCO3)cc1` (stereo not given), the Potency entry is “inactive” and the cell number change is 20%.

For the molecule `CCCC(=O)OCC(=O)c1[nH]c(C)c(C(C)=O)c1C`, the Potency entry was “inactive” and the cell number change was 5.74%.

For the molecule `CCC(=O)Nc1ccc(NC(=O)c2ccco2)c(OC)c1`, the Potency result is “inactive” and the cell number change is 16%.

Take `Cc1ccc[n+](CC(=O)N2CCCc3ccccc32)c1`: the Potency entry was “inactive” and the cell number change was -16.8%.

Take `COc1ccc2[nH]c(=O)c(CN(Cc3cccnc3)Cc3nnnn3CC3CCCO3)cc2c1` (stereo not given): the Potency entry is “inactive” and the cell number change turned out to be -7.7%.

As for `O=C(CN1C(=O)NC(Cc2ccccc2)C1=O)Nc1ccc(OC(F)(F)F)cc1` (stereo not given), the Potency is 23.1 µM (active) and the cell number change was -11.8%.

`O=C(CC1C(=O)NC2CCCCC2N1C(=O)c1ccc(F)cc1)Nc1ccccc1` (stereo not given): the Potency was 29.1 µM (active) and the cell number change is 18%.

For `Cc1ccc(S(=O)(=O)N(C)/N=C/C=C/c2ccccc2)cc1`, the Potency entry is “inactive” and the cell number change is -10.7%.

Regarding `COc1ccc2c(c1)c(C(=O)N/N=C/c1ccc(Br)cc1)c(C)n2C`, the Potency result was “inactive” and the cell number change was 12%.

Take `Cc1cc(=O)[nH]c(SCC(=O)N2CCCCC2)n1`: the Potency result was “inactive” and the cell number change was found to be 4.95%.
